Measured values taken from PubChem BioAssay.
Activity calls are given as the source filed them.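 The calls were made as follows, unless noted: active = fluorescence slope higher than the sample average by over 3 SD (cut at about -0.22 in these data, passing the limit was not always enough); inactive = the rest.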

Molecular target: Voltage-gated potassium channel subunit beta-2 (Rattus norvegicus) (UniProt P62483)
Assay: KvBeta enzyme negative modulators, primary screen, biochemical, NADPH fluorescence (AID 622);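 also: slope of raw intensity against log time taken from 70 to 1610 s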
Conditions: recombinant KvBeta, 4-cyanobenzaldehyde reduction, at 10 µM, active compounds read high

Sequence of Voltage-gated potassium channel subunit beta-2 (Rattus norvegicus) (P62483 whole entry, looked up): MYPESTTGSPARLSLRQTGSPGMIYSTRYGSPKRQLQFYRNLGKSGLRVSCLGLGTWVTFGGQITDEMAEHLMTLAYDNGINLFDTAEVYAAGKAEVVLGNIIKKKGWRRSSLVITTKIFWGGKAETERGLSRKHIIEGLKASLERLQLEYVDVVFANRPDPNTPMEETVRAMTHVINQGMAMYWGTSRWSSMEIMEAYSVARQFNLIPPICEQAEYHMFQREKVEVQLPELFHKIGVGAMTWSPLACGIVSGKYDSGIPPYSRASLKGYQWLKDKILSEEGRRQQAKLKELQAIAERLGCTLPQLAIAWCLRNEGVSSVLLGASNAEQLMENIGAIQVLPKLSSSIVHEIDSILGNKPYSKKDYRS

Fluorescence slope, inactive:
CC(C)(Oc1ccc(Cl)cc1)C(=O)NCc1ccncc1 -0.297
Cc1ccc(C)c(S(=O)(=O)NCc2cccnc2)c1 -0.467
Cc1cc(-c2ccccc2)c(C#N)c(N)n1 -0.394
CCCCCc1c(C)nc(SCC(=O)O)[nH]c1=O -0.539
COC(=O)c1ccc(NC(=O)C(C)N2C(=O)c3ccccc3C2=O)cc1 (stereo not given) -0.614
O=C(Nc1cccnc1)c1cccc(NC(=O)c2ccco2)c1 -0.446
Cc1ccnc(NC(=O)CCC(=O)N(CC(=O)NC(C)(C)C)C2CCCC2)c1 -0.638
COCCNC(=O)CN(C)S(=O)(=O)c1ccc(Br)cc1 -0.507
CC(=O)NC(C)c1nc2ccccc2n1C(C)C (stereo not given) -0.551
COC(=O)C1CCN(C(=O)c2sc3nc(-c4ccc(F)cc4)cn3c2C)CC1 -0.487
CC(Sc1nnnn1C)C(=O)Nc1ccc(Oc2ccccc2)cc1 (stereo not given) -0.505
c1ccc(Cn2nnnc2C(c2cccs2)N2CCSCC2)cc1 (stereo not given) -0.514
Cn1c(=O)[nH]c(=O)c2c1nc(NCCCn1ccnc1)n2Cc1cccc(Br)c1 -0.403
CCOC(=O)N1CCN(C(=O)c2c(-c3ccccc3)noc2C)CC1 -0.421
COc1ccc2c(c1OC)C(=O)N(c1ccc3c(c1)CCC3)C2=O -0.499
Cc1ccc(NC(=O)C2CCCN(S(=O)(=O)c3cnc[nH]3)C2)cc1C (stereo not given) -0.527
O=C(Cn1ncc2c1-c1ccccc1OC2)N1CCN(c2ccccn2)CC1 -0.587
C/C=C/c1ccc(OCCn2cncn2)c(OC)c1 -0.519
Cc1c(C(=O)OC2CCCCC2)[nH]c2c1C(=O)CC(C)(C)C2 -0.407
COc1ccccc1N1C(=O)CC(Sc2nc(C)cc(C)n2)C1=O (stereo not given) -0.447
Cc1nc(SCCC(=O)O)c2ccccc2n1 -0.261
Nc1sccc1C(=O)c1ccc(Cl)cc1 -0.44
Cc1ccccc1Cn1ccc(NC(=O)c2onc(C)c2Cl)n1 -0.425
Nc1c(C(=O)NCCN2CCOCC2)c2nc3ccccc3nc2n1-c1ccc2c(c1)OCO2 -0.348
Cc1cc(C(=O)Nc2nc3c(s2)CCCC3)cs1 -0.532
COC(=O)CNc1nc(C2CC2)nc2c1nnn2Cc1ccccc1Cl -0.479
CCN1CCN(C(c2ccc(F)cc2)c2nnnn2Cc2cccs2)CC1 (stereo not given) -0.339
O=C1CN(c2nc3ccccc3n3cnnc23)CC(=O)N1CCc1ccccc1 -0.588
O=S(=O)(c1ccc(S(=O)(=O)N2CCN3CCCC3C2)cc1)N1CCCC1 (stereo not given) -0.359
O=C1CC(c2cccc(Cl)c2)Cc2nc(N3CCN(c4ccccc4)CC3)ncc21 (stereo not given) -0.442
CCC1SC2=NC(C)=C(C(=O)OC)C(c3ccc(C)cc3)N2C1=O (stereo not given) -0.591
O=C(CN1CCC(NC(=O)c2ccc(F)cc2)CC1)NCc1ccccc1F -0.438
COC(=O)C(C)NC(=O)C12CC3CC(CC(C3)C1)C2 (stereo not given) -0.321
Cc1ccc(S(=O)(=O)NC(=O)c2cc(C)n(CCCn3ccnc3)c2C)cc1 -0.596
O=S(=O)(NCC(c1cccnc1)N1CCN(c2ccccc2)CC1)c1cc(F)ccc1F (stereo not given) -0.508
COc1ccc2ccccc2c1CN1CCN(C)CC1 -0.444
CCOC(=O)/C=C1\CC(=O)Nc2nonc2N1 -0.507
CCn1ncc(Cl)c1C(=O)Nc1ccncc1 -0.577
Cn1c(=O)cc(OCC(=O)NCCCN2CCN(c3cccc(Cl)c3)CC2)c2ccccc21 -0.514
CCOc1cc(C(=O)N(C)Cc2cc3cc(OC)ccc3[nH]c2=O)cc(OCC)c1OCC -0.207

Molecular target: Voltage-gated potassium channel subunit beta-2 (Rattus norvegicus) (UniProt P62483)
Assay: KvBeta positive modulators, primary screen, biochemical, NADPH fluorescence (AID 623;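 active = NADPH fluorescence slope more negative than the mean of all samples by about 3 SD, 99.7% confidence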;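 also: fluorescence intensity change per second fitted from 20 to 320 s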)
Conditions: Recombinant KvBeta, NADPH fluorescence decrease slope, 10 min; at 10 µM; active compounds read low

NADPH fluorescence slope, inactive:
CC(C)(Oc1ccc(Cl)cc1)C(=O)NCc1ccncc1 -5.5e-05
Cc1ccc(C)c(S(=O)(=O)NCc2cccnc2)c1 -5.5e-05
Cc1cc(-c2ccccc2)c(C#N)c(N)n1 -6.4e-07
CCCCCc1c(C)nc(SCC(=O)O)[nH]c1=O 3.4e-05
COC(=O)c1ccc(NC(=O)C(C)N2C(=O)c3ccccc3C2=O)cc1 (stereo not given) 5.9e-06
O=C(Nc1cccnc1)c1cccc(NC(=O)c2ccco2)c1 6.3e-05
Cc1ccnc(NC(=O)CCC(=O)N(CC(=O)NC(C)(C)C)C2CCCC2)c1 -1.4e-05
COCCNC(=O)CN(C)S(=O)(=O)c1ccc(Br)cc1 -3.7e-05
CC(=O)NC(C)c1nc2ccccc2n1C(C)C (stereo not given) -2.4e-05
COC(=O)C1CCN(C(=O)c2sc3nc(-c4ccc(F)cc4)cn3c2C)CC1 -4.6e-05
CC(Sc1nnnn1C)C(=O)Nc1ccc(Oc2ccccc2)cc1 (stereo not given) -2.8e-05
c1ccc(Cn2nnnc2C(c2cccs2)N2CCSCC2)cc1 (stereo not given) -6.4e-05
Cn1c(=O)[nH]c(=O)c2c1nc(NCCCn1ccnc1)n2Cc1cccc(Br)c1 -2.8e-05
CCOC(=O)N1CCN(C(=O)c2c(-c3ccccc3)noc2C)CC1 -4.8e-05
COc1ccc2c(c1OC)C(=O)N(c1ccc3c(c1)CCC3)C2=O 3.4e-05
Cc1ccc(NC(=O)C2CCCN(S(=O)(=O)c3cnc[nH]3)C2)cc1C (stereo not given) -2.9e-05
O=C(Cn1ncc2c1-c1ccccc1OC2)N1CCN(c2ccccn2)CC1 -5.3e-05
C/C=C/c1ccc(OCCn2cncn2)c(OC)c1 3.6e-05
Cc1c(C(=O)OC2CCCCC2)[nH]c2c1C(=O)CC(C)(C)C2 -9.3e-06
COc1ccccc1N1C(=O)CC(Sc2nc(C)cc(C)n2)C1=O (stereo not given) -9.1e-05
Cc1nc(SCCC(=O)O)c2ccccc2n1 -2.6e-06
Nc1sccc1C(=O)c1ccc(Cl)cc1 -2.6e-05
Cc1ccccc1Cn1ccc(NC(=O)c2onc(C)c2Cl)n1 -4.5e-05
Nc1c(C(=O)NCCN2CCOCC2)c2nc3ccccc3nc2n1-c1ccc2c(c1)OCO2 -6.2e-05
Cc1cc(C(=O)Nc2nc3c(s2)CCCC3)cs1 1.1e-05
COC(=O)CNc1nc(C2CC2)nc2c1nnn2Cc1ccccc1Cl -0.000128
CCN1CCN(C(c2ccc(F)cc2)c2nnnn2Cc2cccs2)CC1 (stereo not given) 1.5e-05
O=C1CN(c2nc3ccccc3n3cnnc23)CC(=O)N1CCc1ccccc1 -6.3e-05
O=S(=O)(c1ccc(S(=O)(=O)N2CCN3CCCC3C2)cc1)N1CCCC1 (stereo not given) -3.4e-05
O=C1CC(c2cccc(Cl)c2)Cc2nc(N3CCN(c4ccccc4)CC3)ncc21 (stereo not given) 2.5e-05
CCC1SC2=NC(C)=C(C(=O)OC)C(c3ccc(C)cc3)N2C1=O (stereo not given) -6.5e-05
O=C(CN1CCC(NC(=O)c2ccc(F)cc2)CC1)NCc1ccccc1F -6.6e-06
COC(=O)C(C)NC(=O)C12CC3CC(CC(C3)C1)C2 (stereo not given) -2.1e-05
Cc1ccc(S(=O)(=O)NC(=O)c2cc(C)n(CCCn3ccnc3)c2C)cc1 -2.4e-05
O=S(=O)(NCC(c1cccnc1)N1CCN(c2ccccc2)CC1)c1cc(F)ccc1F (stereo not given) 5.2e-05
COc1ccc2ccccc2c1CN1CCN(C)CC1 -0.000107
CCOC(=O)/C=C1\CC(=O)Nc2nonc2N1 -6.7e-05
CCn1ncc(Cl)c1C(=O)Nc1ccncc1 -5.6e-05
Cn1c(=O)cc(OCC(=O)NCCCN2CCN(c3cccc(Cl)c3)CC2)c2ccccc21 -1.4e-05
CCOc1cc(C(=O)N(C)Cc2cc3cc(OC)ccc3[nH]c2=O)cc(OCC)c1OCC -1.5e-05
